This is an account of results in PubChem BioAssay (NCATS).

One assay deals with C33A. In words: Primary qHTS to identify gynecologic anti-cancer compounds using libraries of approved drugs and bioactive compounds (AID 1345084). Also: nearly all actives have a fitted effect of over 55% in size. The following applies: Gynecologic cancer cell panel viability, ATPlite luminescence, 48 h; series mostly up to 57.5 µM. The method, boiled down:
(§1)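 Cytotoxicity screen measuring ATP content by luciferase luminescence. Each compound is applied at five concentrations for 48 h at 37 C with 5% CO2.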
Background: Quantitative high-throughput screening tests each substance at several concentrations.

The subject of a further assay is CASKI. The description is as above. The conditions noted are these: Gynecologic cancer cell panel viability, ATPlite luminescence, 48 h; series mostly up to 57.5 µM. An outline of the steps: as §1
Another assay concerns Es-2. The assay is described as above. The following applies: Gynecologic cancer cell panel viability, ATPlite luminescence, 48 h; series mostly up to 57.5 µM. The method, boiled down:
as §1
On the technique in general: ATP-based viability assays read luminescence as a measure of living cells.

The test system of the next assay is JEG-3. The description is as above. The following applies: Gynecologic cancer cell panel viability, ATPlite luminescence, 48 h; series mostly up to 57.5 µM. An outline of the steps:
as §1

A further assay has as its system OV90. The assay is described as above. The conditions noted are these: Gynecologic cancer cell panel viability, ATPlite luminescence, 48 h; series mostly up to 57.5 µM. The method, boiled down: as §1
For the next assay, the system named is Tov-21-G. Described as above. The following applies: Gynecologic cancer cell panel viability, ATPlite luminescence, 48 h; series mostly up to 57.5 µM. The method, boiled down: as §1
Another assay deals with Tov112D. Described as above. The following applies: Gynecologic cancer cell panel viability, ATPlite luminescence, 48 h; series mostly up to 57.5 µM. An outline of the steps:
as §1

A further assay concerns Hek293T. Described as above. The conditions noted are these: Gynecologic cancer cell panel viability, ATPlite luminescence, 48 h, control line for the selectivity index; series mostly up to 57.5 µM. An outline of the steps:
as §1

The test system of the next assay is PA-1. The assay is described as above. The conditions noted are these: Gynecologic cancer cell panel viability, ATPlite luminescence, 48 h; series mostly up to 57.5 µM. The method, boiled down:
as §1

Another assay relates to SKOV3. The assay is described as above. The conditions noted are these: Gynecologic cancer cell panel viability, ATPlite luminescence, 48 h; series mostly up to 57.5 µM. The method, boiled down:
as §1

Assay [1] is described as follows: qHTS assay to identify inhibitors of the type 1 interferon - major histocompatibility complex class I in skeletal muscle: Counter screen cell viability and HiBit confirmation (AID 1347412). Also: nearly all actives have a fitted effect of over 60% in size. The following applies: iHSKM muscle cells + IFN-b, HiBiT or CellTiter-Glo, 24 h. An outline of the steps: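 HLA-B*08:01–HiBiT knock-in immortalized human myoblasts (C25cl48) stimulated with 4.0 ng/ml human IFN-beta and dosed with compound in a 12-point 1:3 titration (top final 46 uM). After 24 hrs at 37 C, HiBiT lytic luminescence or CellTiter Glo ATP read out.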

The subject of the next assay is HeLa. In words: Primary qHTS to identify gynecologic anti-cancer compounds using libraries of approved drugs and bioactive compounds (AID 1345084). Also: nearly all actives have a fitted effect of over 55% in size. The following applies: Gynecologic cancer cell panel viability, ATPlite luminescence, 48 h; series mostly up to 57.5 µM. An outline of the steps: as §1

Records with an inconclusive call do not appear. Values without a mark were called inactive. The source made the active and inactive calls. Calls follow the shape of the dose curve; as a rule, active = well fitted curve in the direction sought with a large enough effect; inconclusive = small, poorly fitted or top-dose-only effect, or another doubt; inactive = no such curve, though single readings can be large; an effect the other way counts as inactive or inconclusive.
% is scaled to controls: 0 for no effect and ±100 for the full control effect; potency is read from the fitted curve at half-maximal effect.

Regarding `CC(=O)N1CCN(CCOc2ccc(C3CCN(C4=Nn5c(nnc5C(F)(F)F)CC4)CC3)cc2)CC1`, the Potency entry in the assay with C33A, in the assay with CASKI, in the assay with Es-2, in the assay with JEG-3, in the assay with OV90 and with Tov-21-G was “inactive” each time. For the same molecule, the Potency entry with Tov112D was “inactive”.

`C/C1=C/CCC2=CC(OC2=O)C(C)(C)/C=C/C1=O` (stereo not given): the Potency in the assay on C33A is 10 µM (active); with CASKI it was 6.31 µM (active); in the assay on Es-2 it was 8.91 µM (active); in the assay with Hek293T it was 12.6 µM (active); with PA-1 it was 8.91 µM (active); with SKOV3, 12.6 µM (active). Besides, the values for the Potency in the assay on Tov-21-G and in the assay with Tov112D were 8.91 µM (active) and 20 µM (active), respectively.

On to `Cc1[nH]c(/C=C2\C(=O)Nc3ccc(F)cc32)c(C)c1C(=O)NCCN1CCCC1`, for which the Potency entry with C33A, in the assay on CASKI, in the assay with Es-2, in the assay with Hek293T, with JEG-3 and in the assay with OV90 was “inactive” throughout. Further, the Potency result in the assay with Tov112D is “inactive”. Further, in the assay with SKOV3, the Potency is 15.8 µM (active). In assay [1] (Viability, at 45.9 µM (top of the series)), the activity change, negative = inhibition is -1.6%.

`Cn1c(CO)c(-c2ccccc2)c2cc([N+](=O)[O-])ccc21`: the Potency entry in the assay on C33A, in the assay on CASKI, with Es-2, in the assay with Hek293T, with JEG-3 and in the assay on OV90 was “inactive” throughout. In addition, the Potency result with PA-1, with Tov-21-G and with Tov112D was “inactive” throughout.

On to `CC(C)C[C@H](C(=O)O)c1cc(-c2ccc(C(F)(F)F)cc2)cc(-c2ccc(C(F)(F)F)cc2)c1`, for which the Potency entry in the assay with C33A, with CASKI, in the assay on Es-2, in the assay on JEG-3, in the assay on SKOV3 and with Tov-21-G was “inactive” throughout. For the same molecule, the Potency result with Tov112D was “inactive”.

On to `O=C1Cc2c([nH]c3ccc(Br)cc23)-c2ncccc2N1`, for which the Potency result with C33A, with CASKI, in the assay on Es-2, in the assay on Hek293T, in the assay on JEG-3 and in the assay with PA-1 was “inactive” throughout. The Potency entry with SKOV3, in the assay with Tov-21-G and with Tov112D was “inactive” in each case.

As for `C=CC(=O)N1CCC(Oc2cc3c(Nc4ccc(Cl)c(Cl)c4F)ncnc3cc2OC)CC1`, the Potency result in the assay with C33A, in the assay on Es-2 and in the assay with JEG-3 was “inactive” each time. In addition, the Potency with CASKI is 22.4 µM (active); in the assay with Tov-21-G, 25.1 µM (active).

`C=C(C)C(=O)O[C@H]1[C@H]2C(=C)C(=O)O[C@@H]2C[C@@H](C)[C@@H]2O[C@@H]2C(=O)[C@](C)(O)[C@@H]1OC(=O)C(=C)C`: the Potency was 10 µM (active) in the assay on C33A; 10 µM (active) in the assay on CASKI; 7.94 µM (active) with Es-2; 2.82 µM (active) in the assay with Hek293T; 12.6 µM (active) with JEG-3; 10 µM (active) in the assay with SKOV3.

As to `O=C(c1c(F)ccc(NS(=O)(=O)N2CC[C@@H](F)C2)c1F)c1c[nH]c2ncc(-c3cnc(C4CC4)nc3)cc12`, the Potency result in the assay on C33A, in the assay with CASKI, in the assay with HeLa, in the assay on Hek293T, with JEG-3 and in the assay with PA-1 was “inactive” each time. In the assay with Tov112D, the Potency result is “inactive”. Also, in the assay with Tov-21-G, the Potency is 11.2 µM (active).

In the case of `COc1cc2c(cc1-c1c(C)noc1C)ncc1[nH]c(=O)n(C(C)c3ccccn3)c12` (stereo not given), the Potency result in the assay with C33A, with CASKI, in the assay with Hek293T, in the assay with JEG-3 and in the assay with Tov112D was “inactive” throughout. Also, the Potency in the assay on SKOV3 was 12.6 µM (active).

As for `COc1cc2ncnc(Oc3ccc(CC(=O)Nc4cnn(C(C)C)c4)cc3)c2cc1OC`, the Potency entry in the assay on C33A, in the assay on Es-2, with HeLa, in the assay with Hek293T, in the assay with JEG-3 and in the assay on OV90 was “inactive” throughout. The Potency entry in the assay on PA-1, in the assay on SKOV3, in the assay on Tov-21-G and in the assay with Tov112D was “inactive” throughout.

Consider `CC#CC(=O)Nc1ccc2ncnc(Nc3cccc(Br)c3)c2c1`, for which the Potency with C33A is 11.2 µM (active); in the assay with CASKI, 8.91 µM (active); in the assay on Es-2, 14.1 µM (active); with PA-1 it was 7.94 µM (active); in the assay on Tov-21-G, 14.1 µM (active); with Tov112D it was 12.6 µM (active). Besides, the Potency result in the assay with JEG-3 and in the assay on OV90 was “inactive” each time.

Turning to `O=C(NCCCNC(=O)c1ccc[nH]c1=O)c1cc(-c2ccccc2)on1`, the Potency entry in the assay on C33A, with CASKI, in the assay on SKOV3 and in the assay with Tov112D was “inactive” each time. Further, the Potency in the assay with PA-1 was 8.91 µM (active).

As for `C=C1C(=O)OC2/C=C(\C)CC/C=C(\C)CC(OC(C)=O)C12` (stereo not given), the Potency entry in the assay with C33A, in the assay with CASKI, in the assay with HeLa, in the assay on Hek293T, with JEG-3 and with OV90 was “inactive” in each case. Besides, the Potency entry with Tov-21-G and in the assay with Tov112D was “inactive” in each case.

Regarding `CCOc1ccc(Cc2nc(-c3c(C)nc4ccccn34)cs2)cc1`, the Potency is 0.355 µM (active) in the assay on C33A and 0.0891 µM (active) in the assay with Es-2.

As for `COCC(=O)NC/C=C/c1ccc2ncnc(Nc3ccc(Oc4ccc(C)nc4)c(C)c3)c2c1`, the Potency entry with C33A, with Es-2, in the assay with HeLa, with Hek293T, with JEG-3 and in the assay with OV90 was “inactive” in each case. Besides, the Potency entry in the assay on PA-1, with Tov-21-G and in the assay with Tov112D was “inactive” in each case. For the same molecule, in the assay with SKOV3, the Potency is 31.6 µM (active).

In the case of `CC1CCC/C=C/C(=O)c2c(O)cc(O)cc2CC(=O)O1` (stereo not given), the Potency in the assay on C33A was 11.2 µM (active); in the assay on Hek293T, 14.1 µM (active); in the assay with JEG-3 it was 14.1 µM (active); in the assay on PA-1, 5.62 µM (active); with SKOV3 it was 22.4 µM (active). Also, in the assay on CASKI, the Potency result is “inactive”.

For `CC(=O)O[C@H]1CC2C(COC(=O)CC(C)C)=CO[C@@H](OC(=O)CC(C)C)C2[C@]12CO2` (stereo not given in full), the Potency entry in the assay with C33A, in the assay on Es-2, in the assay with HeLa, in the assay on Hek293T, in the assay with JEG-3 and with OV90 was “inactive” throughout. The Potency result in the assay with Tov-21-G and with Tov112D was “inactive” each time.

For the molecule `CC1CCCC[C@H]2C(=O)C=C[C@H](O)[C@@H]2CC(=O)O1` (stereo not given in full), the Potency was 20 µM (active) with C33A; 10 µM (active) in the assay on Es-2; 15.8 µM (active) in the assay with Hek293T; 10 µM (active) with PA-1; 3.55 µM (active) with SKOV3; 14.1 µM (active) in the assay with Tov112D. Also, the Potency entry with CASKI is “inactive”.

Consider `CCn1c2ccccc2c2cc(Nc3ccnc(NCCCN4CCOCC4)n3)ccc21`, for which the Potency result in the assay with C33A, in the assay on CASKI, with HeLa, with Tov-21-G and in the assay on Tov112D was “inactive” each time.

Consider `CN1CCN(C2CCN(C(=O)Nc3cc(Oc4ccc(NC(=O)C5(C(=O)Nc6ccc(F)cc6)CC5)c(F)c4)ccn3)CC2)CC1`, for which the Potency entry with C33A, in the assay on CASKI, in the assay on HeLa, with Hek293T and in the assay with Tov112D was “inactive” throughout. Further, the Potency in assay [1] (HiBiT) was 4.97 µM (active); in [1] (Viability), 14 µM (active).
